Laboratory results: the supplement of paper PMC6555819

Experiments:
Test in all cases: PBM binding z-score (relative to random genomic background probes); higher = stronger binding; sequences stand for … in GC…GCGATTGACAGCGTAGAATGAAGG
[1] = tested on: FXR:RXRa (NR concentration 270 nM, RXRa partner concentration 90 nM)
How it was run: (§1)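 The probes on custom Agilent 4×180K protein-binding microarrays were double-stranded, with 34-nt variable regions bearing direct-repeat seeds, single-nucleotide variants, half-site ablations and random human genomic background sequences. Incubation lasted 1 h with ligand-free nuclear receptor dimers in PBS pH 7.4, 2% milk, 0.02% Triton X-100, 1 mM DTT, 0.2 mg/mL BSA and 0.4 mg/ml salmon testes DNA. Antibodies against each partner (one per run) detected bound dimers, and fluorescence scans were regression-normalized. Binding z-scores take the random background probes as reference.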

[2] = tested on: LXRa:RXRa (NR concentration 270 nM, RXRa partner concentration 90 nM)
How it was run: as §1

[3] = tested on: LXRa homodimer (NR concentration 270 nM)
How it was run: as §1

[4] = tested on: LXRb:RXRa (NR concentration 270 nM, RXRa partner concentration 90 nM)
How it was run: as §1

[5] = tested on: LXRb homodimer (NR concentration 270 nM)
How it was run: as §1

[6] = tested on: PPARa:RXRa (NR concentration 270 nM, RXRa partner concentration 90 nM)
How it was run: as §1

[7] = tested on: PPARg:RXRa (NR concentration 180 nM, RXRa partner concentration 90 nM)
How it was run: as §1

[8] = tested on: PPARg:RXRa 270nM:90nM, anti-RXR (NR concentration 270 nM, RXRa partner concentration 90 nM)
How it was run: as §1

[9] = tested on: PPARg:RXRa 30nM:10nM, anti-RXR (NR concentration 30 nM, RXRa partner concentration 10 nM)
How it was run: as §1

[10] = tested on: PPARg:RXRa 90nM:30nM, anti-RXR (NR concentration 90 nM, RXRa partner concentration 30 nM)
How it was run: as §1

| Sequence | PBM binding z-score [1] | PBM binding z-score [2] | PBM binding z-score [3] | PBM binding z-score [4] | PBM binding z-score [5] | PBM binding z-score [6] | PBM binding z-score [7] | PBM binding z-score [8] | PBM binding z-score [9] | PBM binding z-score [10] |
| --- | --- | --- | --- | --- | --- | --- | --- | --- | --- | --- |
| CCTAGCAGGCCAATCTGGGTCACTCCAGGCTTGA | 0.645 | 1.09 | -0.166 | 0.329 | -1.31 | 2.6 | 1.99 | 2.05 | -0.235 | 1.03 |
| GCTTACGGGTCAAAGGTTTTAGCATGAATAGAAT | 6.63 | 4.06 | 0.0126 | 4.17 | 0.372 | 5.95 | 9.13 | 7.88 | 6.54 | 8.43 |
| AGTCAGAGTTCAGGACGAGGTAACGTAAAGCACG | 3.72 | 3.51 | 0.881 | 1.82 | -0.0374 | 3.02 | 2.26 | 2.51 | 0.689 | 2.1 |
| GGAACGAGGGCATTCGAGTTGATATCATGGCGAT | 1.43 | 2.06 | -0.497 | 0.289 | -0.383 | 1.64 | 1.04 | 0.683 | 0.332 | 0.448 |
| GCAGACAGGAGAAACGCAGGTAACTCAGGGTGGC | -0.504 | -0.393 | -0.471 | -0.777 | -1.34 | -0.523 | 0.376 | -0.659 | -0.781 | -0.611 |
| CCTTACGGGTCATGGTTATAGCACGGGTGGTACG | 5.13 | 3.14 | -0.115 | 2.68 | -0.0469 | 4.97 | 3.99 | 4.19 | 1.44 | 3.03 |
| TAGCCTAGGTCAATCAGGGGCCAGTATAGAAAGC | 3.77 | 2.77 | 0.313 | 2.59 | 0.0516 | 3.34 | 2.24 | 2.28 | 0.674 | 1.76 |
| ATATGTAGGTTAAGGGTCATACAGGTTGGTTCGC | 4.79 | 4.61 | 2.43 | 4.61 | 1.28 | 6.57 | 12.1 | 10.2 | 9.63 | 12.5 |
| ATCTCTAGGTAACCAAGTTCACTGAATGCCGAAC | 0.969 | 1.87 | 2 | 1.58 | 1.09 | 2.25 | 1.1 | 1.54 | 0.634 | 1.2 |
| CAAACTAGGTCACCGGAGGGTCAAAGTCCGCATG | 5.69 | 5.1 | 1.95 | 4.16 | 0.645 | 5.86 | 8.8 | 7.65 | 4.96 | 7.5 |
| CCGAGTAGGTTATGGGGCCTTCAGGCAACGGTGA | 0.0359 | 0.107 | -0.191 | 0.353 | -0.362 | 1.33 | 1.43 | 2.56 | 0.26 | 1.58 |
| CCTTACGGGTCACGAAGTTATAGCACGACGAGCG | 6.04 | 3.71 | -0.266 | 3.39 | -0.139 | 5.75 | 6.25 | 5.64 | 2.5 | 4.43 |
| ATATGAAGGTTAGCTGGGGTCATTCAGACTAGGC | 5.27 | 6.28 | 3.34 | 5.36 | 1.06 | 4.7 | 2.43 | 3.52 | 1.14 | 2.37 |
| GCAGACAGGTCAAACGCAGGTAACTCAGGGTGGC | 6.46 | 4.96 | 1.47 | 3.62 | 0.592 | 5.06 | 3.15 | 3.59 | 0.933 | 2.14 |
| TTAATGAGGTTAAAGATCAGGGAACGTGGCGTCG | 3.44 | 3.14 | 0.612 | 2.28 | 0.716 | 5.01 | 6.53 | 7.02 | 6.34 | 7.88 |
| CTTCCAAGGTCATAGGAGGTCAGTGAAGACAGAT | 7.67 | 7.56 | 6.46 | 6 | 1.51 | 6.02 | 5.71 | 6.17 | 2.87 | 4.89 |
| CAGCCTAGGGCAGGGCCAGTATAGGAGGAACGTT | -0.713 | -0.785 | -0.921 | -1.11 | -1.4 | -0.747 | -0.037 | -0.861 | -0.884 | -1.24 |
| CAAACTAGGTCACAGAGGTCAAAGTGCGTGCGTA | 7.35 | 6.76 | 7.05 | 6.54 | 2.29 | 6.71 | 10.1 | 8.21 | 6.64 | 8.45 |
| TCTAGTTGGTCAAAGGTGACACACTCGAAATGCG | 1.46 | 1.67 | 0.489 | 2.08 | 0.376 | 4.71 | 8.48 | 8.54 | 8.19 | 8.69 |
| ACAGACAGGTGATGAAGGTAACTCAAGCTATCAT | -0.102 | -0.296 | -0.525 | -0.0355 | -0.354 | 0.0252 | 0.537 | -0.224 | 0.113 | -0.261 |
| GCTTGTAGATCAAGGTTAAGAACGACTAAGCTAA | 0.0945 | 0.622 | -0.347 | 0.349 | -0.704 | 1.59 | 1.12 | 2.18 | 0.429 | 1.44 |
| CCTTACGGGTCACTCCTGGTTATAGCATCGGAGT | 4.24 | 5.52 | -0.0362 | 3.01 | 0.134 | 4.2 | 2.76 | 3.54 | 0.987 | 2.25 |
| CTAGAAAGGTCGGTTGAGGTGAGTATACGGATAA | 3.11 | 1.64 | -0.0561 | 1.64 | -0.0428 | 2.6 | 0.509 | 1.1 | 0.117 | 0.585 |
